Source: PubChem BioAssay AID1159580 (chemical genetic matrix, 2015)
Out of some 5,500 compounds screened, about 2,000 (36%) were called active. Another 18% or so got no clear call; they are omitted. No stated cut-off is given here; in the data, active means normalized growth mostly below about 0.91 (no sharp cut-off); inconclusive means no clear call, values can overlap the other calls; inactive means mostly above about 0.92. The list shows a part of the results.

Experiment: chemical genetic growth profiling, strain panel (AID 1159580);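 further: tested at 20 µM; growth read once vehicle control cultures reached saturation at 30 °C; 1 = growth at the plate median or of vehicle wells; lower values mean less growth of the strain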
Conditions: growth OD

Measured: normalized growth

CCn1cc(C(=O)O)c(=O)c2cnc(N3CCCC3)nc21
inactive: S. cerevisiae deletion strains, locus YKL009W, strain mrt4, hits give low values 0.987 | S. cerevisiae deletion strains, locus YKL068W, hits give low values 1 | S. cerevisiae deletion strains, locus YKL085W, strain MDH1 (second series), hits give low values 0.998 | S. cerevisiae deletion strains, locus YKL085W, strain MDH1, hits give low values 0.998 | S. cerevisiae deletion strains, locus YKL160W, strain elf1, hits give low values 0.975 | S. cerevisiae deletion strains, locus YKL190W, strain CNB1, hits give low values 1 | S. cerevisiae deletion strains, locus YKR001C, strain vps1, hits give low values 0.943 | S. cerevisiae deletion strains, locus YKR026C, strain gcn3, hits give low values 1.02 | S. cerevisiae deletion strains, locus YKR091W, strain srl3, hits give low values 1 | S. cerevisiae deletion strains, locus YLL001W, strain dnm1, hits give low values 1.02 | S. cerevisiae deletion strains, locus YLL026W, hits give low values 1 | S. cerevisiae deletion strains, locus YLL041C, strain sdh2, hits give low values 0.993 | S. cerevisiae deletion strains, locus YLR027C, strain aat2, hits give low values 0.996 | S. cerevisiae deletion strains, locus YLR039C, strain RIC1, hits give low values 0.935 | S. cerevisiae deletion strains, locus YLR058C, strain SHM2, hits give low values 1.01 | S. cerevisiae deletion strains, locus YLR102C, strain apc9, hits give low values 1 | S. cerevisiae deletion strains, locus YLR113W, strain HOG1, hits give low values 0.986 | S. cerevisiae deletion strains, locus YLR221C, strain rsa3, hits give low values 0.994 | S. cerevisiae deletion strains, locus YLR258W, strain gsy2, hits give low values 1.02 | S. cerevisiae deletion strains, locus YLR262C, strain YPT6, hits give low values 0.904 | S. cerevisiae deletion strains, locus YLR268W, strain sec22, hits give low values 0.972 | S. cerevisiae deletion strains, locus YLR320W, strain mms22, hits give low values 1.03 | S. cerevisiae deletion strains, locus YLR330W, strain CHS5, hits give low values 1.01 | S. cerevisiae deletion strains, locus YLR342W, strain FKS1 (second series), hits give low values 1.04 | S. cerevisiae deletion strains, locus YLR342W, strain FKS1, hits give low values 1 | S. cerevisiae deletion strains, locus YLR357W, strain rsc2, hits give low values 1.01 | S. cerevisiae deletion strains, locus YLR370C, strain arc18, hits give low values 0.981 | S. cerevisiae deletion strains, locus YLR371W, strain rom2, hits give low values 0.998 | S. cerevisiae deletion strains, locus YLR384C, strain iki3, hits give low values 1.01 | S. cerevisiae deletion strains, locus YLR418C, strain cdc73, hits give low values 1.09 | S. cerevisiae deletion strains, locus YML016C, strain PPZ1, hits give low values 0.999 | S. cerevisiae deletion strains, locus YML032C, strain rad52, hits give low values 0.999 | S. cerevisiae deletion strains, locus YML120C, strain ndi1, hits give low values 0.981 | S. cerevisiae deletion strains, locus YML124C, strain tub3, hits give low values 0.993 | S. cerevisiae deletion strains, locus YMR058W, strain fet3, hits give low values 1 | S. cerevisiae deletion strains, locus YMR078C, strain ctf18, hits give low values 1 | S. cerevisiae deletion strains, locus YMR125W, strain sto1, hits give low values 1.01 | S. cerevisiae deletion strains, locus YMR129W, hits give low values 1 | S. cerevisiae deletion strains, locus YMR205C, strain PFK2, hits give low values 1.06 | S. cerevisiae deletion strains, locus YMR223W, strain ubp8, hits give low values 0.98 | S. cerevisiae deletion strains, locus YMR231W, strain pep5, hits give low values 1 | S. cerevisiae deletion strains, locus YMR263W, strain SAP30, hits give low values 1.01 | S. cerevisiae deletion strains, locus YMR307W, strain GAS1, hits give low values 1.06 | S. cerevisiae deletion strains, locus YNL067W, strain RPL9B, hits give low values 0.998 | S. cerevisiae deletion strains, locus YNL071W, strain lat1, hits give low values 1 | S. cerevisiae deletion strains, locus YNL128W, strain TEP1, hits give low values 1.05 | S. cerevisiae deletion strains, locus YNL153C, strain GIM3, hits give low values 0.996 | S. cerevisiae deletion strains, locus YNL183C, strain NPR1, hits give low values 0.924 | S. cerevisiae deletion strains, locus YNL209W, strain ssb2, hits give low values 0.993 | S. cerevisiae deletion strains, locus YNL233W, strain BNI4, hits give low values 1.02 | S. cerevisiae deletion strains, locus YNL248C, strain rpa49, hits give low values 0.956 | S. cerevisiae deletion strains, locus YNL250W, strain rad50, hits give low values 0.996 | S. cerevisiae deletion strains, locus YNL271C, strain bni1, hits give low values 1.02 | S. cerevisiae deletion strains, locus YNL298W, strain CLA4, hits give low values 1 | S. cerevisiae deletion strains, locus YNL307C, strain MCK1, hits give low values 1.03 | S. cerevisiae deletion strains, locus YNL322C, strain KRE1 (second series), hits give low values 1 | S. cerevisiae deletion strains, locus YNL322C, strain KRE1, hits give low values 0.999 | S. cerevisiae deletion strains, locus YNR049C, strain mso1, hits give low values 0.984 | S. cerevisiae deletion strains, locus YNR052C, strain pop2, hits give low values 0.961 | S. cerevisiae deletion strains, locus YOL006C, strain TOP1, hits give low values 1.06 | S. cerevisiae deletion strains, locus YOL012C, strain htz1 1.62 | S. cerevisiae deletion strains, locus YOL147C, strain pex11, hits give low values 0.998 | S. cerevisiae deletion strains, locus YOR001W, strain rrp6, hits give low values 0.958 | S. cerevisiae deletion strains, locus YOR061W, strain CKA2, hits give low values 1 | S. cerevisiae deletion strains, locus YOR069W, strain VPS5, hits give low values 1 | S. cerevisiae deletion strains, locus YOR070C, strain gyp1, hits give low values 1.01 | S. cerevisiae deletion strains, locus YOR080W, strain dia2, hits give low values 1.01 | S. cerevisiae deletion strains, locus YOR083W, strain WHI5, hits give low values 0.968 | S. cerevisiae deletion strains, locus YOR106W, strain vam3, hits give low values 0.936 | S. cerevisiae deletion strains, locus YOR136W, strain idh2, hits give low values 0.999 | S. cerevisiae deletion strains, locus YOR144C, strain elg1, hits give low values 0.988 | S. cerevisiae deletion strains, locus YOR184W, strain ser1, hits give low values 0.978 | S. cerevisiae deletion strains, locus YOR231W, strain MKK1, hits give low values 0.983 | S. cerevisiae deletion strains, locus YOR265W, strain rbl2, hits give low values 1.01 | S. cerevisiae deletion strains, locus YOR270C, strain vph1, hits give low values 1.02 | S. cerevisiae deletion strains, locus YOR290C, strain snf2, hits give low values 0.994 | S. cerevisiae deletion strains, locus YOR316C, strain cot1, hits give low values 1 | S. cerevisiae deletion strains, locus YPL051W, strain arl3, hits give low values 0.981 | S. cerevisiae deletion strains, locus YPL055C, strain LGE1, hits give low values 1.02 | S. cerevisiae deletion strains, locus YPL078C, strain atp4, hits give low values 0.974 | S. cerevisiae deletion strains, locus YPL106C, strain sse1, hits give low values 1.03 | S. cerevisiae deletion strains, locus YPL240C, strain hsp82, hits give low values 0.986 | S. cerevisiae deletion strains, locus YPL241C, strain CIN2, hits give low values 1.01 | S. cerevisiae deletion strains, locus YPL256C, strain CLN2, hits give low values 0.98 | S. cerevisiae deletion strains, locus YPR119W, strain clb2, hits give low values 0.996 | S. cerevisiae deletion strains, locus YPR141C, strain kar3, hits give low values 1 | S. cerevisiae deletion strains, locus YPR163C, strain tif3, hits give low values 1.02 | S. cerevisiae deletion strains, locus YPR167C, strain met16, hits give low values 0.986 | S. cerevisiae deletion strains, strain wtn01, hits give low values 0.987 | S. cerevisiae strains, strain wild type, hits give low values 1.01
active: S. cerevisiae deletion strains, locus YLR262C, strain YPT6 (second series), hits give low values 0.789
